# Columns and labels:
# Test in all cases: pooled miR-30 sensor sort-seq; sequence = guide strand
# Settings in all cases: shRNA
# TC2N = target: TC2N
# TCEA3 = target: TCEA3
# TCEAL1 = target: TCEAL1
# TCEANC2 = target: TCEANC2
# TDRD7 = target: TDRD7
# TDRD10 = target: TDRD10
# TDRKH = target: TDRKH
# TCTN3 = target: TCTN3
# TEAD3 = target: TEAD3
# Further: reference of the scale not given here.
sequence,measurement,setting,value
TTACTGTCTCTTTCCACTGGTT,sensor-assay potency score (higher = more potent),TC2N,-0.545
ATAGGTGCAGTTCTTCTTCTTG,sensor-assay potency score (higher = more potent),TCEA3,-0.625
AAAGCTTCCTTCTTCAAGCTTA,sensor-assay potency score (higher = more potent),TCEAL1,0.373
TCTTGTCACAGTTGACTCCATA,sensor-assay potency score (higher = more potent),TCEA3,-0.75
TTCGGGAGAGTGCTCCACCGGA,sensor-assay potency score (higher = more potent),TCEAL1,-1.49
TTCTACAACCACAACTCTCTTC,sensor-assay potency score (higher = more potent),TCEANC2,-0.1
TACTTCATGTCCGTGCTCTTGA,sensor-assay potency score (higher = more potent),TCEA3,0.446
TTGAAGAAGAACTACTGGGTAC,sensor-assay potency score (higher = more potent),TC2N,-0.298
TTTCTTCTTACAGAGCTTCGAC,sensor-assay potency score (higher = more potent),TC2N,-0.277
TTAATAGCAAATACAAACGTTT,sensor-assay potency score (higher = more potent),TC2N,-0.542
TAGCATTTTGACTATTTGGGAC,sensor-assay potency score (higher = more potent),TC2N,-0.206
TTCTTCTTCTTGCATTTGCTGC,sensor-assay potency score (higher = more potent),TCEA3,-0.856
TTTCTGAGCATTTTTCCTCAAC,sensor-assay potency score (higher = more potent),TCEANC2,-1.1
TCTGATGCCATCTTGTCACAGT,sensor-assay potency score (higher = more potent),TCEA3,-0.177
TTGATTTTAACACTTCCCTGGA,sensor-assay potency score (higher = more potent),TCEANC2,0.232
ATTAACAGCAACTCCAATCCTG,sensor-assay potency score (higher = more potent),TCEA3,0.388
TTACTCTTTTCATCTCTTCTAG,sensor-assay potency score (higher = more potent),TCEAL1,-0.0336
TGAACTGGAAAGTTCTACCTTT,sensor-assay potency score (higher = more potent),TC2N,0.507
TTTTCATCTCTTCTAGCTCATC,sensor-assay potency score (higher = more potent),TCEAL1,-1.39
TTCTAGCTCATCTGCTGCCTGT,sensor-assay potency score (higher = more potent),TCEAL1,-0.542
TTATAAATCAACTCTCCCGAGC,sensor-assay potency score (higher = more potent),TC2N,-0.579
TTCTTCTTGCATTTGCTGCACT,sensor-assay potency score (higher = more potent),TCEA3,-0.468
TTAAATCACAAACCGATCCATA,sensor-assay potency score (higher = more potent),TC2N,-0.989
TTTAATAGCAAATACAAACGTT,sensor-assay potency score (higher = more potent),TC2N,-0.37
TCGATTTCTGATGCCATCTTGT,sensor-assay potency score (higher = more potent),TCEA3,-0.388
TTACTGTCTGTGTCTCTTGTTG,sensor-assay potency score (higher = more potent),TC2N,-0.31
TTAACAGCAACTCCAATCCTGG,sensor-assay potency score (higher = more potent),TCEA3,-0.797
TGTATCATCTCCTCATTGCTTA,sensor-assay potency score (higher = more potent),TCEAL1,0.297
TTATGTTTTCCTACTCCACAAG,sensor-assay potency score (higher = more potent),TCEAL1,-1.15
TTTGTTTCTTACTCTTTTCATC,sensor-assay potency score (higher = more potent),TCEAL1,-1.09
TTGGTAGATATGATCTTCGATT,sensor-assay potency score (higher = more potent),TCEA3,-0.766
TTCCGGTACTTCATGTCCGTGC,sensor-assay potency score (higher = more potent),TCEA3,0.146
TCATCTCTTCTAGCTCATCTGC,sensor-assay potency score (higher = more potent),TCEAL1,-1.12
TAAAACTGTGATCCAGATCTGT,sensor-assay potency score (higher = more potent),TC2N,-0.0159
TAAATTGCGGGCGAGAACGAGC,sensor-assay potency score (higher = more potent),TCEAL1,-1.13
TTACTGTCTTCACTTATCCAAA,sensor-assay potency score (higher = more potent),TC2N,-1.52
TTTTCTTCTTTAATTCTTGTAA,sensor-assay potency score (higher = more potent),TCEANC2,-0.255
ATCAGTTTGTTTCTTACTCTTT,sensor-assay potency score (higher = more potent),TCEAL1,-0.801
ATTATCATCAGTTTGTTTCTTA,sensor-assay potency score (higher = more potent),TCEAL1,0.834
TTGAGGTTGCTTATGCGGCTGC,sensor-assay potency score (higher = more potent),TCEA3,-0.208
TATAGTAGTAACTTCATCTGAC,sensor-assay potency score (higher = more potent),TCEANC2,0.875
ATAGTCAACATAGCATACCTTT,sensor-assay potency score (higher = more potent),TDRD7,-1.08
TTCCTCCTTAGAAATATCCAGT,sensor-assay potency score (higher = more potent),TDRD10,-0.848
AAGATTGCCAACATACACCTCT,sensor-assay potency score (higher = more potent),TDRD10,0.896
TTGATAGTAGTAATGTCCCTTC,sensor-assay potency score (higher = more potent),TDRKH,-0.374
TTGGTCTCAGTGAGCAACGTGC,sensor-assay potency score (higher = more potent),TDRKH,-0.522
TATAAGTAGATCTTTGGCCAAG,sensor-assay potency score (higher = more potent),TDRKH,-1.04
TTGGTCTCTATCTCATAGGTGA,sensor-assay potency score (higher = more potent),TCTN3,-0.211
TTGTGTACTAATTCTAGCCCAA,sensor-assay potency score (higher = more potent),TDRKH,0.0219
TTGTAGGTAAAGGTGCTGCTAC,sensor-assay potency score (higher = more potent),TDRKH,-0.223
TTCTCGTCCGAGTCTTCCCCGT,sensor-assay potency score (higher = more potent),TEAD3,-0.997
TTCTCTACCACCTGTTTGCCAA,sensor-assay potency score (higher = more potent),TEAD3,-0.68
TAGATTGTGGAAGATCTGCTAA,sensor-assay potency score (higher = more potent),TDRD7,-0.00415
TTTAATATTGGCTCCTTGCCGG,sensor-assay potency score (higher = more potent),TDRKH,-0.28
ATGTCCTTCAACATGTCTGGGA,sensor-assay potency score (higher = more potent),TDRKH,-0.897
TCCAACACTCCATTCTTCCCAA,sensor-assay potency score (higher = more potent),TDRD10,-0.74
TAGAAGGTCACTGAGCTTGTTC,sensor-assay potency score (higher = more potent),TDRD7,-0.0033
TTAGTTACTTTGACATTTGTGT,sensor-assay potency score (higher = more potent),TDRD7,0.2
TTCTCCATTATCCAGAATCTGT,sensor-assay potency score (higher = more potent),TDRD10,-1.03
ATGAACATGACCACAGCCCAGG,sensor-assay potency score (higher = more potent),TDRD10,-1.56

# Source: the OligoGym collection
